Shown are actives, neighbours in structure and some others; about 3.7% of the full set was active somewhere.
PfHsp90 set2: growth inhibition of PfHsp90-expressing yeast, primary screen, antimalarial PfHsp90 inhibitor project, S. cerevisiae, BacTiter-Glo luminescence, single point, set 2 | BacTiter-Glo ATP, 48 h; yeast lacking PDR1 and PDR3 efflux regulators | inhibition, % at 9.4 µM | hit rate 0.32% among 310,000 | AID 504621, 2011;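 active = every replicate shows inhibition above about 80%, whatever the replicate mean, limit read from the data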
tim23-1 inh: growth inhibitors of tim23-1 mutant yeast, primary screen, luminescence, uHTS | inhibition, % at 20 µM | AID 463212, 2010 | hit rate 1.3% among 330,000 | S. cerevisiae tim23-1 growth, BacTiter-Glo luminescence, 24 h;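 active = growth inhibition of the mutant yeast at or above 50%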;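 also: temperature-sensitive mutant grown at 25 °C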
tim10-1 inh: growth inhibitors of tim10-1 mutant yeast, primary screen, luminescence, uHTS. S. cerevisiae tim10-1 ts strain growth, BacTiter-Glo, 24 h. inhibition, % at 20 µM. AID 463190, 2010. hit rate 2.2% among 330,000;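 active = inhibition of at least 40%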;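 also: mutant grown at 25 °C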
TIM10 inh: growth inhibitors of isogenic TIM10 control yeast, primary screen, counter-screen for tim10-1 yeast inhibitor project, luminescence, uHTS. S. cerevisiae TIM10 strain growth, BacTiter-Glo luminescence, 24 h. inhibition, % at 10 µM. hit rate 1.4% among 330,000;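 active = inhibition of 40% or more at the single tested concentration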;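 also: wild-type TIM10 isogenic control strain grown at permissive 25 °C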
NALP3 yeast inh: NALP3 inflammasome inhibitors in reconstituted yeast, primary screen, luminescence, uHTS. Yeast reconstituted NLRP3/ASC/caspase-1, beta-gal luminescence, 24 h. hit rate 0.39% among 330,000. inhibition, % at 10 µM;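 active = inhibition of 50% or more; inactive = inhibition below 50%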
tim10-1 conf: growth inhibitors of tim10-1 mutant yeast, confirmation, single concentration, luminescence, S. cerevisiae; hit rate 56% among 7,400; shares compounds with tim10-1 inh; S. cerevisiae tim10-1 ts strain growth, BacTiter-Glo, 24 h; inhibition, % at 20 µM;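 active = inhibition of yeast growth at or above a set limit in either of two repeat tests at 20 µM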;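 also: tim10-1 mutant grown at permissive 25 °C to find synthetic lethal compounds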
Of the large screens only hits and unclear results are named; the others gave an inactive call (follow-up assays come after a bar, where shown).

CC(=O)OCC(=O)C1(O)CCC2C3CCC4=CC(=O)CCC4(C)C3C(O)CC21C (stereo not given)	none (no result: tim23-1 inh, tim10-1 inh, TIM10 inh, NALP3 yeast inh)
Cc1ccc(S(=O)(=O)Nc2c(C)ccc3nsnc23)cc1	tim10-1 inh 42 | tim10-1 conf inactive
COc1ccc(OCCC(=O)OCC(=O)NC2CCCCCCC2)cc1	tim10-1 inh 43 | tim10-1 conf 40
Cc1cccc2nc(-c3cccnc3)c(Nc3ccccc3)n12	none
O=C(NCCc1csc(-c2ccc(Cl)cc2)n1)c1ccco1	tim10-1 inh 43 | tim10-1 conf inactive
COc1ccc(CCN2C(=O)NC(NS(=O)(=O)c3ccccc3)(C(F)(F)F)C2=O)cc1OC (stereo not given)	none
Nc1nnc(SCC(=O)NNC(=O)c2ccccc2F)s1	none
COC(=O)c1c(NC(=O)c2ccco2)sc(C)c1C	none
COc1cccc(NCc2ccc([N+](=O)[O-])s2)c1	tim10-1 inh 40.9 | tim10-1 conf inactive
Cc1ccc(C(=O)O/N=C(\N)c2ccccn2)cc1	none
Cc1cccc2nc(-c3cccnc3)c(NCCC(C)C)n12	tim10-1 inh 46 | tim10-1 conf 40
Cc1nn(-c2ccccc2)c(C)c1-c1nnc(-c2c(C)nn(-c3ccccc3)c2C)o1	none
Cc1ccc(-c2nnc(-c3ccccc3)c(-c3ccccc3)n2)cc1	none
NNc1nc2ccc(F)cc2s1	none
NS(=O)(=O)c1ccc(CCNc2ccnc3cc(Cl)ccc23)cc1	none
COCC(=O)OC1CCn2c1nc1c2C(=O)C(C)=C(NC(C)=O)C1=O (stereo not given)	none (no result: tim23-1 inh, tim10-1 inh, TIM10 inh, NALP3 yeast inh)
Cc1cc(NC(=O)CSc2cn(CC(=O)N(C(C)C)C(C)C)c3ccccc23)no1	none
CSc1nnc(-c2cccc(NC(=S)NN)c2)o1	tim10-1 inh 49 | tim10-1 conf inactive
CC(=O)Nc1cc(-c2ccc(Cl)cc2)[nH]n1	none
Cc1cc(C)c(C(=O)NC2CC(C)(C)Cc3c2cnn3-c2ccccc2)o1 (stereo not given)	tim10-1 inh 45.0 | tim10-1 conf inactive
COc1cc(C)ccc1OCc1cc(C(=O)N2CCC(c3ccc(F)cc3)C2)no1 (stereo not given)	tim10-1 inh 41 | tim10-1 conf 27
O/N=C(/c1ccc(Cl)cc1)C1CC1c1ccccc1 (stereo not given)	tim10-1 inh 51 | tim10-1 conf inactive
Cc1ccc(-c2nc(CCNC(=O)c3ccco3)cs2)cc1	none
Nc1nnc(-c2ccccc2)c(-c2ccccc2)n1	tim10-1 inh 41 | tim10-1 conf inactive
Cc1cccc(CS(=O)(=O)c2ncc(Cl)c(C(=O)NCc3ccccc3)n2)c1	tim10-1 inh 44.0 | tim10-1 conf inactive
O=C(c1ccc(S(=O)(=O)Cc2cc(F)ccc2F)c([N+](=O)[O-])c1)N1CCCCC1	tim10-1 inh 43.5 | tim10-1 conf 28.8
COc1ccc(/C=C2\CCc3ccccc3C2=O)cc1OC	none
CCCC1CCC(C2=N/C(=C\c3ccc(OC)c(OC)c3)C(=O)O2)CC1 (stereo not given)	none
O=C(CSc1ccccn1)N1CCN(c2cccc(Cl)c2)CC1	tim10-1 inh 43.2 | tim10-1 conf inactive
Cc1cccc(OCCN2C(=O)C(=O)c3cccc(C)c32)c1	none
Cc1c(C(=O)Nc2ccc3c(c2)OCCO3)sc2ncnc(N3CCCCC3C)c12 (stereo not given)	tim10-1 inh 46.3 | tim10-1 conf inactive
Cc1cc(C)n(CCc2nc(-c3ccc(C(C)(C)C)cc3)cs2)n1	none
CCN(CC)S(=O)(=O)c1ccc(C)c(NC(=O)/C=C/c2cccs2)c1	tim10-1 inh 45.4 | tim10-1 conf 30.4
CCOc1cc(/C=C2\C(=O)ON=C2c2ccccc2)cc(Br)c1O	tim10-1 inh 45 | tim10-1 conf 30
CSc1nc2nccc(-c3ccc(Cl)cc3)n2n1	none
N#Cc1ccc(CSc2nc(N)cc(N)n2)cc1	none
O=C(CSC(=S)N1CCCC1)c1ccccc1	none
O=C(CN1C(=O)/C(=C\c2cccc(Br)c2)Oc2ccccc21)NCCCN1CCOCC1	tim10-1 inh 43.7 | tim10-1 conf inactive
OC1CCN(c2c3c(nc4cc(-c5ccc(F)cc5)nn24)CCC3)CC1	tim10-1 inh 45 | tim10-1 conf inactive
CSc1ccc(/C=C/C(=O)c2c(O)cc(C)oc2=O)cc1	tim10-1 inh 47 | tim10-1 conf 38
CC(OC(=O)/C=C/c1ccc2ccccc2n1)C(=O)NCc1ccccc1 (stereo not given)	tim10-1 inh 41 | tim10-1 conf inactive
O=C(CSc1nc2ccccc2c(=O)n1-c1ccc(OC(F)F)cc1)NC1CC1	none (no result: PfHsp90 set2)
O=S(=O)(c1ccc2c(c1)OCCO2)N1CCC(n2nnc3cc(F)ccc32)CC1	tim10-1 inh 42 (no result: PfHsp90 set2) | tim10-1 conf inactive
CCc1cccc(NS(=O)(=O)c2ccc(-n3cccn3)cc2)c1	tim10-1 inh 50.4 | tim10-1 conf inactive
O=C(CNC(=O)c1ccco1)OCc1ccccc1Cl	none
CCCOc1cccc(-c2cc(C(=O)NNC(=S)NCC)c3ccccc3n2)c1	tim10-1 inh 54.3 | tim10-1 conf 50.5
Cc1cc(C)cc(N2C(=O)CC(Sc3nnnn3-c3ccccc3)C2=O)c1 (stereo not given)	tim10-1 inh 51 | tim10-1 conf 51
CC(NC(=O)C(Cc1ccccc1)=NO)c1ccccc1 (stereo not given)	none (no result: tim23-1 inh, tim10-1 inh, TIM10 inh, NALP3 yeast inh)
Cc1ccc(/C=N/Nc2cccc3cccnc23)c(O)c1	none (no result: PfHsp90 set2)
CC(C)[C@H](NS(=O)(=O)c1ccccc1)C(=O)OCC(=O)N1N=C(c2ccc(Cl)cc2)CC1c1ccco1 (stereo not given in full)	tim10-1 inh 40.9 | tim10-1 conf inactive
COC(=O)c1ccc(/C=C/C(=O)c2cccc(OC)c2)cc1	tim10-1 inh 42 | tim10-1 conf 34
CCN(CC)C(=O)Cn1ncc2c1-c1ccccc1OC2	none
COc1ccc(Br)cc1[C@H]1[C@@H]2C=CCC[C@@]2(C)C(=O)N1Cc1ccccc1	tim10-1 inh 44 | tim10-1 conf 37
CC(C(=O)NC1(C#N)CCCCC1)N(C)CC(=O)Nc1ccc(Cl)c(Cl)c1 (stereo not given)	none
CC(=O)c1sc(N/N=C\c2c(O)ccc3ccccc23)nc1C	tim10-1 inh 42 | tim10-1 conf inactive
COCCCN(Cc1cccs1)S(=O)(=O)c1c[nH]c(C(=O)OC)c1	none
CC(C)(C)c1ccc(C(=O)NNc2cc(N3CCCCC3)nc(N3CCCCC3)n2)cc1	tim10-1 inh 40.1 | tim10-1 conf 35.9
CCCCOC(=O)Nc1cccc(C(=O)OCC)c1	tim10-1 inh 46 | tim10-1 conf inactive
Cc1ccccc1CN1CCN(c2nc3ccccc3s2)CC1	tim10-1 inh 41 | tim10-1 conf inactive
CC(=O)N[C@H]1[C@H](OCc2ccccc2F)O[C@H](COC(C)=O)[C@@H](OC(C)=O)[C@@H]1OC(C)=O	none
CC(=O)Nc1c2c(nn1-c1ccccc1C)CS(=O)(=O)C2	none
